Measured values published in PMC4336329 (PLoS ONE, 2015).
Among all 310,000 compounds or so, about 14,000 (4.5%) showed an effect of 50% or more. The effect is printed as a negative number. Shown is part of a subset that was picked to be rich in strong results.

Target: human ether-à-go-go-related gene (hERG) potassium channel (human, UniProt Q12809)
Assay: primary screen, population patch clamp on CHO cells stably expressing hERG; higher = less effect of the substance
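Further: peak tail current of the secondary pulse compared with the same well before compound.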

human ether-à-go-go-related gene (hERG) potassium channel, sequence (Q12809 whole entry, looked up): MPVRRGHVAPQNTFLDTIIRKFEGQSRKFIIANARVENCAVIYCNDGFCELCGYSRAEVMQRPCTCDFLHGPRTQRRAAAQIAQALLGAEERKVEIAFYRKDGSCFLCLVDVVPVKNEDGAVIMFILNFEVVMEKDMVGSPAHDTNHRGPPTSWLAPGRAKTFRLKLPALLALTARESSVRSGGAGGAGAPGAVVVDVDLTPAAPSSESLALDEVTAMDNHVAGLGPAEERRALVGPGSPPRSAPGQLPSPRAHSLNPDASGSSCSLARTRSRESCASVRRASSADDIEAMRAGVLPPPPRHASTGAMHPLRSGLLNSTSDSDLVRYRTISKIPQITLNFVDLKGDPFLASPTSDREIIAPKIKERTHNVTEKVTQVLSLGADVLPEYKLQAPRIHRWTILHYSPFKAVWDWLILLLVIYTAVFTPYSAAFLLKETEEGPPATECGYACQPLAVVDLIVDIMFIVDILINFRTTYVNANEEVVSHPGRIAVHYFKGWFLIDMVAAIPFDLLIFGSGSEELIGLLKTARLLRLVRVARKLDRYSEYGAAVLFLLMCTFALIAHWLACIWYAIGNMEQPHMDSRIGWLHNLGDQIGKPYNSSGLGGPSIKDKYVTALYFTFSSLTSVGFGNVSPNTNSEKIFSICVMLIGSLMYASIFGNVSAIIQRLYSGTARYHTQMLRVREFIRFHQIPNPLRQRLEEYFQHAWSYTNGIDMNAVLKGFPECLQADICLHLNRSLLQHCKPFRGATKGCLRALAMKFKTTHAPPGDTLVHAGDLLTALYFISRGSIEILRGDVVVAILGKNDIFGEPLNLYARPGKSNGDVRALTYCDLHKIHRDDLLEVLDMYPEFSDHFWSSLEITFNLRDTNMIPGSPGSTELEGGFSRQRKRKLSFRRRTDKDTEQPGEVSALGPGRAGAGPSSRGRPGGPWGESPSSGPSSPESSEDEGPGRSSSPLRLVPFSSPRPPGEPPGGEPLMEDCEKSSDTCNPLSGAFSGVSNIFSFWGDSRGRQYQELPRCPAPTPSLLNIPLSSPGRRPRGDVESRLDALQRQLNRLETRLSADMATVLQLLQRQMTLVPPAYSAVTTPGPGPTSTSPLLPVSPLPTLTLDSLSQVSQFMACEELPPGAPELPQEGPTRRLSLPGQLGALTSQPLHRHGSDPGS

SMILES	hERG current change (%, negative = inhibition) at 10uM [%]
CCCCn1c(O)c(N=Nc2ccccn2)c2ccccc21	7.6
N=c1c(C(=O)NCc2ccccc2)cc2c(=O)n3ccccc3nc2n1CCCN1CCOCC1	-78.6
CCOC(=O)Cc1csc(NC(=O)c2sc3nc4cc(C)ccc4cc3c2N)n1	-6.55
Cc1nn(C)c(C)c1CN(Cc1nc(CCC(C)C)no1)C(C)C	13
N=c1c2c(-c3ccccc3)c(-c3ccccc3)n(Cc3ccco3)c2ncn1Cc1ccccc1	-69.3
CN(C)CCN(C(=O)C1=COCCO1)c1nc2ccc(Cl)cc2s1.Cl	-73.1
Cc1ccc(CS(=O)(=O)Cc2ccc(C(=O)NCCCN3CCOCC3)o2)cc1	6.75
NC(=S)N=Nc1c(O)n(CCCl)c2ccc(Br)cc12	-27.4
Cc1ccc(C(=O)N/C(=C\c2cn(S(=O)(=O)N(C)C)c3ccccc23)C(=O)NCCCn2ccnc2)cc1	-28.6
CCOC(=O)C1CCN(C(=O)CCn2c(=O)c3cccn3c3cccnc32)CC1	-33.2
CCOC(=O)C1=C(C)NC(SCC(N)=O)=C(C#N)C1c1cccs1 (stereo not drawn)	-13.2
O=S(=O)(c1ccc2c(c1)OCCO2)N1CCC(c2nc3ccccc3[nH]2)CC1	3.43
CC(=O)NC(Cc1ccc(F)c(F)c1)C(=O)NC1CCN(C(=O)c2ccc(Cl)cc2)CC1 (stereo not drawn)	-56.9
O=C(COc1ccccc1)NCCSCc1ccc(Cl)cc1	-12.6
Cn1ncc([N+](=O)[O-])c1C(=O)N/N=C/c1ccc(F)cc1	-9.05
CCCCc1c(O)nc(SCCN(C)C)n(-c2ccccc2)c1=O	10.1
COc1ccc(CNCc2cc3c(cc2[N+](=O)[O-])OCO3)cc1.O=C(O)C(=O)O	-40.8
CCC(NC(=O)c1cc(COc2cncc(Cl)c2)on1)c1ccncc1 (stereo not drawn)	8.75
C=C(C)CNc1cc(S(=O)(=O)N2CCOCC2)ccc1Oc1ccccc1	-21.3
COc1cc(NC(=O)COc2ccc(-n3ccnc3)cc2)cc(OC)c1	-51.3
COc1ccccc1N1CCN(c2ncnc3c2oc2ccccc23)CC1	6.73
COc1cccc(NC(=O)C(Cc2ccccc2)n2cccc2)c1 (stereo not drawn)	-17

SMILES	hERG current change (%, negative = inhibition) at 10uM [%]
CS(=O)(=O)N1CCN(CCN2C(=O)c3cccc4cccc(c34)C2=O)CC1	7.17
Cc1nc2c3ccccc3n(CCN3CCCCC3)c2s1.Cl	-28.9
CCC1Oc2ccc(C)cc2N(CC(=O)N2CCCC2)C1=O (stereo not drawn)	23.2
CCc1ccc(N(CC(=O)NC(C)C)C(=O)CCC(=O)Nc2nccs2)cc1	13.4
CC(=O)Nc1ccc(NC(=O)CN(C)S(=O)(=O)c2ccc3nc(C)sc3c2)cc1	25.7
CCCCNC(=O)c1cc2c(=O)n3cccc(C)c3nc2n(Cc2ccncc2)c1=N	-75.1
Cc1cc(C(=O)c2ccc3ccccc3c2)c(C)o1	2.09
CSc1cccc(NC(=O)c2cc(S(=O)(=O)N3CCc4ccccc43)cn2C)c1	-12.4
CCOC(=O)C1=NN(C(=O)c2cccc(Br)c2)C(O)(C(C)(C)C)C1 (stereo not drawn)	-57.6
CCN(CC)C(=O)c1sc(NC(=O)Cc2cccs2)c(C#N)c1C	-6.24
Cc1nnc(SCC(=O)NC2CCCc3c2cnn3-c2ccccc2F)o1 (stereo not drawn)	20.5
CCN(CC(=O)NCc1ccc(Cl)cc1)C(=O)c1ccc(S(=O)(=O)N(C)C)cc1	-33.2
Cc1ccc(Cl)cc1N1CCN(Cc2nnnn2C2CCCCC2)CC1	7.78
Cc1ccc(S(=O)(=O)N2CCOCC2)cc1C(=O)Nc1cccc(S(=O)(=O)N2CCCC2)c1	-38.3
CC(C)C1CC(CCNCc2ccc(N(C)C)cc2)(c2ccccc2)CCO1 (stereo not drawn)	-24.6
COc1cc(/C=C2\C(=N)N3N=C(S(C)(=O)=O)SC3=NC2=O)ccc1OS(=O)(=O)c1ccc(C)cc1	6.9
O=C(Nc1ccc2oc(=O)ccc2c1)c1ccc(-c2ccc(Cl)cc2)o1	3.37
Cc1ccc(C(C)C)c(OC(=O)/C=C/c2ccccc2)c1	9.52
O=S(=O)(NCC(c1cccnc1)N1CCN(c2ccc(F)cc2)CC1)c1cc(F)ccc1F (stereo not drawn)	-65.8
O=S(=O)(Nc1cc(C(F)(F)F)ccc1N1CCOCC1)c1ccccc1	4.09
COc1ccc(C(=O)NCCC2=CCCCC2)cc1OC	-3.21
COc1cc(C(C)=O)ccc1OCC(O)CN1CCN(c2ccccc2)CC1 (stereo not drawn)	-31.5

SMILES	hERG current change (%, negative = inhibition) at 10uM [%]
O=C(CN1C(=O)NC2(CCCCC2)C1=O)N1CCN(S(=O)(=O)c2cccc(F)c2)CC1	-61.8
O=c1[nH]nc(CNc2ccc(C(F)(F)F)cc2)c2ccccc12	1.92
O=C(Nc1c(F)cc(F)cc1Br)c1cc(S(=O)(=O)N2CCN(c3ccccn3)CC2)ccc1F	-15.9
Cc1occc1-c1nnc(SCC(=O)N2CCCCC2)o1	-8.31
CCNC(=O)C12CCC(C)(c3nc4cc(C)c(C)cc4nc31)C2(C)C (stereo not drawn)	33.5
CC(=O)N1CCC(=NNc2ccnc3cc(Cl)ccc23)CC1	-22.2
CCOC(=O)CNC(=S)N(CCCN1CCCCC1)Cc1cccs1	-62.6
O=c1[nH]c(=O)c2nc3c4ccccc4c4ccccc4c3nc2[nH]1	4.75
OC(COC(c1ccccc1)c1ccccc1)CN1CCOCC1 (stereo not drawn)	-5.77
C=CCSc1nc2c(c(=O)[nH]1)C(C(C)C)C(C#N)=C(N)O2 (stereo not drawn)	3.05
CCCN(CCC)c1ncnc2nc[nH]c12	-7.36
COc1ccc(NC(=S)N(CCCN2CCOCC2)C(C)c2cc3cccc(OC)c3o2)cc1 (stereo not drawn)	-35.5
Cc1ccccc1NC(=O)Cn1nnc2sc3c(c2c1=O)CC(C)(C)OC3	-35.2
CC(=O)Nc1ccc2c(c1)nc(CCN1CCC(C)CC1)n2C	8.83
COc1ccccc1C(=O)Nc1ccnn1C1CCN(C(=O)C2CCOC2)CC1 (stereo not drawn)	-35.9
CCOC(=O)C(NC(C)=O)(Nc1ccc(F)cc1)C(F)(F)F (stereo not drawn)	-3.72
CCOCCCn1c(=NC(C)=O)c(C(=O)OCC)cc2c(=O)n3ccccc3nc21	-22.9
O=C(NCCCNC(=O)c1cnccn1)c1cccc(Cl)c1	-5.72
O=C1CC(c2ccccc2)CC(O)=C1C=NC1CCCC1 (stereo not drawn)	-5.2
Cc1ccc(S(=O)(=O)NCCOc2cc(C)ccc2C)cc1	-6.41
Fc1ccc(CN2CCCN(Cc3nc(-c4ccc5c(c4)OCO5)no3)CC2)cc1	-62.2
COc1ccccc1CN1CCCC(C(=O)N2CCCCC2)C1.O=C(O)C(=O)O (stereo not drawn)	10.6

SMILES	hERG current change (%, negative = inhibition) at 10uM [%]
O=C(Cc1ccccn1)c1ccccc1	30.3
COc1ccc(O)c(C(=O)c2cnc3c(c2)c(-c2ccc(F)cc2)c(C#N)c(=O)n3C)c1	12.6
CCOc1ccccc1NC(=O)c1ccc(OCC)c([N+](=O)[O-])c1	-10.3
Cc1ccc(S(=O)(=O)N2CCN(c3ccc([N+](=O)[O-])c(Sc4nncn4C)c3)CC2)cc1	-62.3
O=C(CCS(=O)(=O)Cc1ccccc1)N1CCc2ccccc2C1	-0.206
CN(Cc1cccc(C(F)(F)F)c1)C(=O)C1CCC(=O)N(CC2CCCCC2)C1 (stereo not drawn)	-6.77
O=C1CCCN1CC(O)CS(=O)(=O)c1ccc(Cl)cc1 (stereo not drawn)	16.7
COc1ccc(-n2c(/C=C/c3ccc4c(c3)OCO4)nc3ccccc3c2=O)cc1	-55.3
CCCCCCCNC(=O)C1(CC2CC(c3cccc(Br)c3)=NO2)CCNCC1 (stereo not drawn)	-70.3
Cc1cccc(-c2nc(CS(=O)CC(=O)NCC3CCCO3)c(C)o2)c1 (stereo not drawn)	-5.24
c1ccc(N2CCN(Cc3nc4ccccc4[nH]3)CC2)nc1	9.64
O=C(NCCN1CCOCC1)c1cccc(S(=O)(=O)Nc2ccc(Br)cc2)c1	-20.4
CCOC(=O)c1ccc(-[n+]2c(-c3ccccc3)cc(-c3ccccc3)cc2-c2ccccc2)cc1.[O-][Cl+3]([O-])([O-])[O-]	-77.9
COc1cccc(C(=O)NCCSCc2c(F)cccc2Cl)c1	-29
CC(C)C(NC(=O)c1ccccc1NC(=O)c1ccco1)C(=O)O (stereo not drawn)	-14.1
CC(C)n1ncc2c(C(=O)N3CCN(c4ccccc4)CC3)cc(-c3ccccc3)nc21	17.2
Cc1ccc(S(=O)(=O)CC(=O)N2CCCCCC2)cc1	13.6
CN1CCN(CCOCCOc2ccc(Br)cc2Cl)CC1.O=C(O)C(=O)O	-14.2
Nc1ccccc1SC1CC(=O)N(c2ccc3c(c2)OCO3)C1=O (stereo not drawn)	14.7
COC(=O)c1ccccc1S(=O)(=O)N1CCC(C(=O)OC(C)C(=O)NC(N)=O)CC1 (stereo not drawn)	29.7
C=CCNC(=O)CN1C(=O)NC(C)(c2ccc(OC)cc2)C1=O (stereo not drawn)	-14.2
